# The sample as a whole holds a higher share of the strongest signals than the screen did.
# Key:
# Experiment in all cases: glycan array binding signal (z-score within array); higher = stronger binding
# Conditions in all cases: glycan notation: IUPAC condensed, linker removed; mutation: Y54A
# [1] = target: Fuc(a1-2)Gal(b1-4)GlcNAc(b1-2)Man
# How it was run: (§1)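 Columns mapping to the same glycan were averaged after glycan names were converted to IUPAC-condensed notation. The data come from 3228 arrays in the Consortium for Functional Glycomics database, limited to those with an available protein sequence. Binding is reported as a within-array Z-score averaged across arrays of one protein sequence and across linkers.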
# [2] = target: Fuc(a1-2)Gal(b1-4)GlcNAc(b1-3)Gal(b1-4)GlcNAc(b1-2)Man(a1-3)[Fuc(a1-2)Gal(b1-4)GlcNAc(b1-3)Gal(b1-4)GlcNAc(b1-2)Man(a1-6)]Man(b1-4)GlcNAc(b1-4)GlcNAc
# How it was run: as §1
# [3] = target: Fuc(a1-2)Gal6S(b1-3)GlcNAc
# How it was run: as §1
# [4] = target: Fuc(a1-2)[Gal(a1-3)]Gal(b1-3)GlcNAc(b1-6)GalNAc
# How it was run: as §1
# [5] = target: Fuc(a1-2)[GalNAc(a1-3)]Gal(b1-3)GalNAc(b1-3)Gal(a1-4)Gal(b1-4)Glc
# How it was run: as §1
# [6] = target: Fuc(b1-3)GlcNAc
# How it was run: as §1
# [7] = target: Gal(a1-3)Gal(b1-4)GlcNAc(b1-2)Man(a1-3)[Gal(a1-3)Gal(b1-4)GlcNAc(b1-2)Man(a1-6)]Man(b1-4)GlcNAc(b1-4)GlcNAc
# How it was run: as §1
# [8] = target: Gal(a1-3)Gal(b1-4)GlcNAc(b1-6)GalNAc
# How it was run: as §1
# [9] = target: Gal(b1-3)Gal
# How it was run: as §1
# [10] = target: Gal(b1-3)GlcNAc(b1-3)Gal(b1-3)GlcNAc
# How it was run: as §1
# [11] = target: Gal(b1-3)GlcNAc(b1-3)Gal(b1-4)Glc
# How it was run: as §1
# [12] = target: Gal(b1-3)[Fuc(a1-4)]GlcNAc(b1-2)Man
# How it was run: as §1
# [13] = target: Gal(b1-3)[Fuc(a1-4)]GlcNAc(b1-2)Man(a1-3)[Gal(b1-3)[Fuc(a1-4)]GlcNAc(b1-2)Man(a1-6)]Man(b1-4)GlcNAc(b1-4)[Fuc(a1-6)]GlcNAc
# How it was run: as §1
# [14] = target: Gal(b1-4)GlcNAc(b1-2)[Gal(b1-4)GlcNAc(b1-4)]Man(a1-3)[Gal(b1-4)GlcNAc(b1-2)[Gal(b1-4)GlcNAc(b1-6)]Man(a1-6)]Man(b1-4)GlcNAc(b1-4)GlcNAc
# How it was run: as §1
# [15] = target: Gal(b1-4)GlcNAc(b1-3)Gal(b1-4)GlcNAc(b1-3)Gal(b1-4)GlcNAc(b1-3)Gal(b1-4)GlcNAc(b1-2)Man(a1-3)[Gal(b1-4)GlcNAc(b1-3)Gal(b1-4)GlcNAc(b1-3)Gal(b1-4)GlcNAc(b1-3)Gal(b1-4)GlcNAc(b1-2)Man(a1-6)]Man(b1-4)GlcNAc(b1-4)GlcNAc
# How it was run: as §1
# [16] = target: Gal(b1-4)GlcNAc(b1-3)Gal(b1-4)GlcNAc(b1-3)Gal(b1-4)GlcNAc(b1-3)Gal(b1-4)GlcNAc(b1-3)Gal(b1-4)GlcNAc(b1-2)Man(a1-3)[Gal(b1-4)GlcNAc(b1-3)Gal(b1-4)GlcNAc(b1-3)Gal(b1-4)GlcNAc(b1-3)Gal(b1-4)GlcNAc(b1-3)Gal(b1-4)GlcNAc(b1-2)Man(a1-6)]Man(b1-4)GlcNAc(b1-4)[Fuc(a1-6)]GlcNAc
# How it was run: as §1
# [17] = target: Gal(b1-4)GlcNAc(b1-3)Gal(b1-4)GlcNAc(b1-3)Gal(b1-4)GlcNAc(b1-3)Gal(b1-4)GlcNAc(b1-3)Gal(b1-4)GlcNAc(b1-2)[Gal(b1-4)GlcNAc(b1-3)Gal(b1-4)GlcNAc(b1-3)Gal(b1-4)GlcNAc(b1-3)Gal(b1-4)GlcNAc(b1-3)Gal(b1-4)GlcNAc(b1-6)]Man(a1-6)[Gal(b1-4)GlcNAc(b1-3)Gal(b1-4)GlcNAc(b1-3)Gal(b1-4)GlcNAc(b1-3)Gal(b1-4)GlcNAc(b1-3)Gal(b1-4)GlcNAc(b1-2)Man(a1-3)]Man(b1-4)GlcNAc(b1-4)[Fuc(a1-6)]GlcNAc
# How it was run: as §1
# [18] = target: Gal(b1-4)GlcNAc(b1-3)Gal(b1-4)GlcNAc(b1-3)[Gal(b1-4)GlcNAc(b1-3)Gal(b1-4)GlcNAc(b1-6)]GalNAc
# How it was run: as §1
# [19] = target: Gal(b1-6)Gal
# How it was run: as §1
# [20] = target: Gal3S(b1-4)[Fuc(a1-3)]GlcNAc6S
# How it was run: as §1
# [21] = target: Gal3S6S(b1-4)GlcNAc6S
# How it was run: as §1
# [22] = target: Gal4S6S(b1-4)GlcNAc
# How it was run: as §1
# [23] = target: Gal6S(b1-4)GlcNAc
# How it was run: as §1
# [24] = target: GalNAc(b1-3)Gal(a1-4)Gal(b1-4)GlcNAc(b1-3)Gal(b1-4)Glc
# How it was run: as §1
# [25] = target: GalNAc(b1-3)GalNAc
# How it was run: as §1
binder,measurement,setting,value
"CBP21 (Serratia marcescens), O83009 (protein) MNKTSRTLLSLGLLSAAMFGVSQQANAHGYVESPASRAYQCKLQLNTQCGSVQAEPQSVEGLKGFPQAGPADGHIASADKSTFFELDQQTPTRWNKLNLKTGPNSFTWKLTARHSTTSWRYFITKPNWDASQPLTRASFDLTPFCQFNDGGAIPAAQVTHQCNIPADRSGSHVILAVWDIADTANAFYQAIDVNLSK",glycan array binding signal (z-score),[1],-0.872
same,glycan array binding signal (z-score),[2],2.34
same,glycan array binding signal (z-score),[3],4.33
same,glycan array binding signal (z-score),[4],-0.403
same,glycan array binding signal (z-score),[5],-0.164
same,glycan array binding signal (z-score),[6],-0.276
same,glycan array binding signal (z-score),[7],-0.395
same,glycan array binding signal (z-score),[8],1.24
same,glycan array binding signal (z-score),[9],-0.635
same,glycan array binding signal (z-score),[10],0.339
same,glycan array binding signal (z-score),[11],1.22
same,glycan array binding signal (z-score),[12],0.608
same,glycan array binding signal (z-score),[13],0.588
same,glycan array binding signal (z-score),[14],0.113
same,glycan array binding signal (z-score),[15],0.181
same,glycan array binding signal (z-score),[16],5.09
same,glycan array binding signal (z-score),[17],1.3
same,glycan array binding signal (z-score),[18],-0.31
same,glycan array binding signal (z-score),[19],-0.809
same,glycan array binding signal (z-score),[20],-0.109
same,glycan array binding signal (z-score),[21],4.88
same,glycan array binding signal (z-score),[22],0.517
same,glycan array binding signal (z-score),[23],4.2
same,glycan array binding signal (z-score),[24],-0.857
same,glycan array binding signal (z-score),[25],-0.995
